Data as given in the antibiotic and cytotoxicity screens of Wong et al. (2023).
Screen size: about 39,000 compounds; about 500 (1.3%) were called active. What follows is part of a selection rich in actives, with near analogues and random picks from the rest.

System: S. aureus RN4220
Experiment: growth inhibition call (relative growth <= 0.2)
Settings: 50 µM

Growth inhibition call, inactive:
Cc1ccc(-c2cnc3c(c2)C(=O)N([C@H](C)CO)C[C@@H](C)[C@H](CN(C)C(=O)Cc2cccnc2)O3)cc1
C[C@H]1CCCCO[C@H](CN(C)CC2CC2)[C@@H](C)CN([C@@H](C)CO)C(=O)c2cc(NC(=O)Nc3ccc(C(F)(F)F)cc3)ccc2O1
Cn1cnc(CCNC(=O)C[C@H]2CC[C@H]3[C@@H](COC[C@H](O)CN3C(=O)Nc3ccc(C(F)(F)F)cc3)O2)c1
Cc1noc(C)c1S(=O)(=O)Nc1ccc2c(c1)C(=O)N([C@H](C)CO)C[C@@H](C)[C@H](CN(C)Cc1ccc3c(c1)OCO3)O2
C[C@@H]1CN([C@@H](C)CO)C(=O)c2cc(NS(=O)(=O)c3ccc(Cl)cc3)ccc2O[C@@H]1CN(C)Cc1ccc(C(=O)Nc2ccccc2N)cc1
C[C@@H]1CCCCO[C@@H](CN(C)S(=O)(=O)c2ccc(Cl)cc2)[C@H](C)CN([C@H](C)CO)C(=O)c2cc(NS(=O)(=O)c3ccccc3)ccc2O1
CCCCCCCCCCCCC[N+](C)(C)Cc1ccccc1.O.[Cl-]
C[C@@H]1CN([C@@H](C)CO)C(=O)c2cc(NS(=O)(=O)c3cccs3)ccc2O[C@@H]1CN(C)CC1CC1
O=C(C[C@H]1CC[C@H]2[C@@H](COC[C@H](O)CN2C(=O)Nc2ccc(Cl)c(Cl)c2)O1)NCc1ccncc1
Cc1noc(C)c1NC(=O)Nc1ccc2c(c1)C(=O)N([C@@H](C)CO)C[C@@H](C)[C@H](CN(C)C(=O)Nc1ccc(F)cc1)OCCCC[C@@H](C)O2
Cc1sc(Nc2ccccc2)nc1-c1ccc(Cl)cc1
NC(=O)c1cc[n+](CC2=C(C(=O)[O-])N3C(=O)C(NC(=O)C(c4ccccc4)S(=O)(=O)[O-])C3SC2)cc1.[Na+] (centres undefined)
NC(=O)N1C(=O)[C@H]2[C@H](C1=O)[C@H]1C=C(CCCO)[C@@H]2[C@H](c2ccc(CN3CCCC3)cc2)N1Cc1sc2ccccc2c1Cl
COc1ccc(NC(=O)N(C)C[C@H]2OCCCC[C@H](C)Oc3ccc(NC(=O)c4ccncc4)cc3C(=O)N([C@@H](C)CO)C[C@@H]2C)cc1
CC1C(NC(=O)C(=NOC(C)(C)C(=O)O)c2csc(N)n2)C(=O)N1S(=O)(=O)O (centres undefined)
CC(/C=C/C(=O)NO)=C\c1ccccc1OCc1cn(-c2cccc(N(S(=O)(=O)c3ccc(C)cc3)S(=O)(=O)c3ccc(C)cc3)c2)nn1
COc1ccc(NC(=O)N(C)C[C@H]2Oc3c(NC(=O)Nc4cccc5ccccc45)cccc3C(=O)N([C@@H](C)CO)C[C@@H]2C)cc1
COc1cc(OC)cc(-c2ccc([C@H]3CC(=O)C[C@@H](c4ccccc4)C34C(=O)OC(C)(C)OC4=O)cc2)c1
COc1ccc(S(=O)(=O)Nc2ccc3c(c2)C(=O)N([C@H](C)CO)C[C@H](C)[C@H](CN(C)C(=O)Nc2c(C)noc2C)O3)cc1
Cc1cc(Cl)cc2sc(N(Cc3ccccn3)C(=O)c3ccc(S(=O)(=O)N4CCCC4)cc3)nc12
O=C(C[C@H]1C=C[C@H](NS(=O)(=O)c2ccc(F)cc2)[C@@H](CO)O1)N1CCC(Cc2ccccc2)CC1
COc1ccc2c3c(n(c2c1)C)[C@@H](CO)N(Cc1ccccc1)C[C@]13CCN(CC1)C(=O)c1ccccc1F
Cc1noc(C)c1NC(=O)Nc1ccc2c(c1)CC(=O)N([C@H](C)CO)C[C@H](C)[C@H](CN(C)Cc1ccc(Cl)c(Cl)c1)O2
C[C@H]1CN([C@@H](C)CO)C(=O)Cc2cc(NC(=O)CCCCCC(=O)Nc3ccccc3N)ccc2O[C@H]1CN(C)Cc1ccc(C(F)(F)F)cc1
CCCCCCCc1c(C)c(O)cc2c1[nH]c1ccccc12
COc1ccc(NC(=O)Nc2cccc3c2O[C@@H](CN(C)S(C)(=O)=O)[C@H](C)CN([C@@H](C)CO)C3=O)cc1
O=C(C[C@@H]1CC[C@H]2[C@@H](COC[C@@H](O)CN2C(=O)Nc2ccc(Cl)cc2)O1)NCCc1ccncc1
CC=CC1=C(C(=O)O)N2C(=O)C(NC(=O)C(N)c3ccc(O)cc3)C2SC1 (centres undefined)
C[C@@H]1CN([C@@H](C)CO)C(=O)c2cccc(NS(C)(=O)=O)c2O[C@H]1CN(C)C(=O)Nc1ccc(F)cc1
COC(=O)c1cccnc1
C=CC[n+]1ccccc1/C=N/O

Growth inhibition call, active:
Nc1ccc(Sc2ccc3ccccc3c2Cl)c(Cl)c1
CC1(C)SC2C(NC(=O)C(C(=O)[O-])c3ccccc3)C(=O)N2C1C(=O)[O-].[Na+].[Na+] (centres undefined)
Cn1sc(=O)n(Cc2ccccc2)c1=O
CNC[C@@H]1OCCCC[C@H](C)Oc2ccc(NC(=O)Nc3ccc(C(F)(F)F)cc3)cc2C(=O)N([C@H](C)CO)C[C@H]1C
CC(=O)NC[C@H]1CN(c2ccc(N3CCN(C(=O)CO)CC3)c(F)c2)C(=O)O1
C[C@H](CO)N1C[C@H](C)[C@H](CN(C)C(=O)CN(C)C)Oc2cc(C#Cc3ccccc3)ccc2S1(=O)=O
CC(=O)NCC1CN(c2ccc(N3CCOCC3)c(F)c2)C(=O)O1 (centres undefined)
CS(=O)(=O)O.CSc1ccc2c(c1)C(N1CCN(C)CC1)Cc1ccccc1S2 (centres undefined)
